According to PubChem BioAssay:
Calls of active or inactive are those of the source. Unless noted, how the calls were made is not given here.

Assays:
[1] = HepG2 liver cancer cell viability effects, profiling panel, resazurin fluorescence, 24 h, PK04 Diversity Set (AID 1172); details: higher = more signal
[2] = basal S. cerevisiae growth modulation, no modifier, primary screen, OD600, strain BY4716, 24 h, basal condition (AID 1173); details: OD600, 24 h, higher = more signal, called active from +8 up or from −8 down
[3] = MM1S myeloma cell viability, profiling panel, resazurin fluorescence, basal, 24 h, PK04 Diversity Set (AID 1174); details: higher = more signal, called active from +8 up or from −8 down;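 further: MM1S multiple myeloma cell line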
[4] = target: Dihydroorotate dehydrogenase (quinone), mitochondrial (Plasmodium falciparum (isolate 3D7)) (UniProt Q08210); assay: PfDHODH enzyme inhibitors, primary screen, biochemical, C-terminal His tag, absorbance 600 nm (AID 1175); details: DCIP absorbance 600 nm, higher = more signal, called active from +8 up or from −8 down;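 further: recombinant parasite enzyme with a five histidine tag at its C terminus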
[5] = P. aeruginosa biofilm formation inhibitors, primary screen, strain PAO1, LB-PBS medium, absorbance 600 nm (AID 1176); details: P. aeruginosa PAO1 growth/biofilm, A600, 12 h; higher = more signal
[6] = S. cerevisiae RM11-1a growth modifiers, primary screen, strain RM11-1a, OD600, basal, 24 h (AID 1177); details: OD600, 24 h, higher = more signal, called active from +8 up or from −8 down;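 further: cultures grown under basal conditions with no added stressor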
[7] = E. coli acrAB mutant growth effects, primary screen, E. coli filamentation inducers, strain DRC39, OD650, 24 h (AID 1178); details: higher = more signal, called active from +8 up or from −8 down;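 further: growth measured as culture turbidity by optical density at 650 nm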
[8] = E. coli acrAB mutant growth effects, primary screen, E. coli filamentation inducers, strain DRC39, OD650, 48 h (AID 1179);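 further: screen aims at cell division blockers that make cells filament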; details: E. coli DRC39 delta-acrAB growth, higher = more signal, called active from +8 up or from −8 down
[9] = RPMI8226 myeloma cell viability, profiling panel, resazurin fluorescence, basal, 24 h, PK04 Diversity Set (AID 1180); details: higher = more signal;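 further: RPMI8826 multiple myeloma cell line at 5000 cells per well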
[10] = target: E3 ubiquitin-protein ligase XIAP (Homo sapiens) (UniProt P98170); assay: XIAP binders, primary screen, biophysical, small-molecule microarray, fluorescence 635 nm (AID 1181); details: small-molecule microarray binding, higher = more signal;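 further: score merges 667 nm emission and signal to noise over triplicate slides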
[11] = system: XIP peptide (Xip251-270) binding; assay: small-molecule binders of XIP peptide, primary screen, biochemical, small-molecule microarray, fluorescence 635/667 nm, 0.1 µg/mL protein (AID 1182); details: fluorescent protein binding, 635 nm, higher = more signal, called active from +8 up or from −8 down
XIP peptide (Xip251-270) = assay: small-molecule binders of XIP peptide, primary screen, biochemical, small-molecule microarray, fluorescence 635/667 nm, 0.5 µg/mL protein (AID 1183); details: small-molecule microarray binding, fluorescence 635 nm; higher = more signal
[12] = Plasmodium falciparum growth inhibition, primary screen, strain 3D7, DAPI fluorescence, 100 nL (AID 1184);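 further: parasites grown inside human red blood cells in medium with human serum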; details: P. falciparum 3D7 growth, 3 d, higher = more signal
[13] = target: Homeobox protein Hox-A13 (Mus musculus) (UniProt Q62424); assay: inhibitors of HoxA13-DNA binding, primary screen, biochemical, fluorescence polarization, labeled oligonucleotide (AID 1185); details: 15 min, higher = more signal, called active from +8 up or from −8 down
[14] = inhibitors of hydroxyurea-induced Chk1 phosphorylation, primary screen, imaging, HeLa, phospho-Chk1 antibody, percent positive cells (AID 1186); details: hydroxyurea-induced phospho-Chk1 immunofluorescence imaging, higher = more signal
[15] = inhibitors of hydroxyurea-induced Chk1 phosphorylation, primary screen, imaging, HeLa, phospho-Chk1 nuclear intensity (AID 1187); details: hydroxyurea-induced phospho-Chk1 immunofluorescence imaging, higher = more signal

Sequence of Homeobox protein Hox-A13 (Mus musculus) (Q62424 whole entry, looked up): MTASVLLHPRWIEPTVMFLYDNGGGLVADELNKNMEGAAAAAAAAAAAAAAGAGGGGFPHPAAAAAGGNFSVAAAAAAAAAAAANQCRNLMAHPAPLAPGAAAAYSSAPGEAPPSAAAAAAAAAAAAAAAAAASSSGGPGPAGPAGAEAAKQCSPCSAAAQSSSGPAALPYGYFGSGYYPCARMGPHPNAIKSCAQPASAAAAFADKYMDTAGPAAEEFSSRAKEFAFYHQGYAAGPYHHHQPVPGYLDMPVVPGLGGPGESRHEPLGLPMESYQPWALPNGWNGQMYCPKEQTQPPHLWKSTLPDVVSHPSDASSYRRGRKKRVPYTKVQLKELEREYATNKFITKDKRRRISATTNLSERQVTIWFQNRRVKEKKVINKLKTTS
Sequence of Dihydroorotate dehydrogenase (quinone), mitochondrial (Plasmodium falciparum (isolate 3D7)) (Q08210 whole entry, looked up): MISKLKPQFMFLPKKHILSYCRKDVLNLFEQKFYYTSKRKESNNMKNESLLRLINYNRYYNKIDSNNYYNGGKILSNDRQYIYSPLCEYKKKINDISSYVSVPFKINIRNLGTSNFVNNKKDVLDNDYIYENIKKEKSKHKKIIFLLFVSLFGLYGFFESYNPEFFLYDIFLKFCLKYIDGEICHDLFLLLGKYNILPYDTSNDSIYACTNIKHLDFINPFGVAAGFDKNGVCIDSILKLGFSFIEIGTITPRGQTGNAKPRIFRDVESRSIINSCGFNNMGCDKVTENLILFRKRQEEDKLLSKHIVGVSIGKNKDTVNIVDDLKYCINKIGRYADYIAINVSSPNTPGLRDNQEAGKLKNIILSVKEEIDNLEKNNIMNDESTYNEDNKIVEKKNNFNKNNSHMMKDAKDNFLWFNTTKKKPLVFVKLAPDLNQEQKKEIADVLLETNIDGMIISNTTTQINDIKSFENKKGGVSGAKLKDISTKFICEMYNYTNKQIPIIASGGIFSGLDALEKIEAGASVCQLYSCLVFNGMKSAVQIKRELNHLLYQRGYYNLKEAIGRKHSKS
Sequence of E3 ubiquitin-protein ligase XIAP (Homo sapiens) (P98170 whole entry, looked up): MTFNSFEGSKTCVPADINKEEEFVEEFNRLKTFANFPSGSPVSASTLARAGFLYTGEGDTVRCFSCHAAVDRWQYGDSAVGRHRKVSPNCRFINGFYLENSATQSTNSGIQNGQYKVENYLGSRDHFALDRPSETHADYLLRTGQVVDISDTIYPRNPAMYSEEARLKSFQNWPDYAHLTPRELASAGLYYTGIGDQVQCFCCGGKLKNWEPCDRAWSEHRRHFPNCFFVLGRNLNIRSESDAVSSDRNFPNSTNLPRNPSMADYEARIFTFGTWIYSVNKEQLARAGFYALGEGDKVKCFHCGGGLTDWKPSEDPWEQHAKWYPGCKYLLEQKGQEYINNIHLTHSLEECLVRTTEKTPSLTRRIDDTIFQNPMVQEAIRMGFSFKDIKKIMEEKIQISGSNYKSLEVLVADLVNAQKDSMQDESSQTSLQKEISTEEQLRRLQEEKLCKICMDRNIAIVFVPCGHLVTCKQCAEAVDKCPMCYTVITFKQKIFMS

| Structure (SMILES) | z-score [1] | z-score [2] | z-score [3] | composite z-score [4] | z-score [5] | z-score [6] | z-score [7] | z-score [8] | z-score [9] | composite z-score [10] | composite z-score [11] | composite z-score (XIP peptide (Xip251-270)) | z-score [12] | z-score [13] | z-score [14] | z-score [15] |
| --- | --- | --- | --- | --- | --- | --- | --- | --- | --- | --- | --- | --- | --- | --- | --- | --- |
| CN1C(=O)C2C=CC(C(O)C3=C[C@H]4C[C@@H](C3)C4(C)C)N(Nc3ccc([N+](=O)[O-])cc3[N+](=O)[O-])C2C1=O (stereo partly drawn) | -0.241 | 0.473 (inactive) | -0.569 (inactive) | -0.0042 (inactive) | 0.434 (inactive) | 1 (inactive) | -0.146 (inactive) | -0.476 (inactive) | 0.116 | 0.772 | 0.334 (inactive) | 0.704 | 0.395 | -3.59 (inactive) | -0.21 (inactive) | -0.257 (inactive) |
| CC(=O)n1cc(C(O)C2C=CC3C(=O)N(c4ccccc4)C(=O)C3N2Nc2ccc(C#N)cc2)c2ccccc21 (stereo not drawn) | -0.592 | -2.71 (inactive) | -0.897 (inactive) | -0.796 (inactive) | 0.956 (inactive) | -0.129 (inactive) | -0.698 (inactive) | -0.119 (inactive) | -0.189 | 0.147 | 1.16 (inactive) | 0.786 | 0.429 | -3.54 (inactive) | -0.199 (inactive) | -0.217 (inactive) |
| COc1ccc([Si](C)(C)[C@@H]2[C@@H](CC(=O)N3Cc4ccccc4C[C@H]3CO)O[C@]3(C(=O)N(Cc4cccc(N5C(=O)COc6ccccc65)c4)c4ccccc43)[C@H]2C)cc1 | 0.645 | -1.17 (inactive) | -1.84 (inactive) | -1.32 (inactive) | 1.92 (inactive) | 1.39 (inactive) | 1.53 (inactive) | 1.53 (inactive) | -0.748 | 0.188 | 1.16 (inactive) | 0.778 | -2.79 | -0.616 (inactive) | -0.635 (inactive) | -0.0275 (inactive) |
| [N-]=[N+]=Nc1ccccc1[C@@H]1OC(c2ccc(OCCCO)cc2)=N[C@]1(CCS(=O)(=O)c1ccccc1)C(=O)N1CCCCC1 | -0.644 | 1.69 (inactive) | -1.66 (inactive) | 1.06 (inactive) | 0.687 (inactive) | 2.08 (inactive) | -0.0955 (inactive) | -0.933 (inactive) | -1.81 | -0.202 | 1.32 (inactive) | 0.574 | -2.23 | -2.67 (inactive) | 0.0919 (inactive) | -0.121 (inactive) |
| C=CCN1C(=O)[C@@]2(O[C@@H](CCO)[C@H]([Si](C)(C)c3ccc(OC)cc3)[C@H]2C)c2cc(N3C(=O)COc4ccccc43)ccc21 | -6.28 | 0.445 (inactive) | -8.85 (active) | 0.428 (inactive) | -0.258 (inactive) | 3.31 (inactive) | 1.09 (inactive) | 0.338 (inactive) | -6.27 | -0.031 | 1.28 (inactive) | 0.623 | -2.68 | -4.65 (inactive) | -1.39 (inactive) | -0.883 (inactive) |
| C=CCC(OC(C)=O)[C@@H]1[C@@H](N(Cc2ccc(-c3cccc(C(F)(F)F)c3)o2)C(=O)Cc2ccc(OC)cc2)c2cc(OCCCO)ccc2N1C(=O)Cc1ccc(OC)cc1 (stereo partly drawn) | -0.0596 | -1.2 (inactive) | 1.08 (inactive) | -1.49 (inactive) | 0.125 (inactive) | -1.08 (inactive) | 1.49 (inactive) | 0.814 (inactive) | 0.695 | -0.0879 | -0.343 (inactive) | 0.278 | -2.23 | -3.42 (inactive) | -0.186 (inactive) | -0.0407 (inactive) |
| O=C1O[C@H](c2ccccc2)[C@H](c2ccccc2)N2[C@H]1[C@@H](C(=O)N1CCCCCCC1)[C@]1(C(=O)Nc3ccc(C#CC4=CCCCC4)cc31)[C@H]2c1ccc(O)cc1 | 0.693 | -0.63 (inactive) | -0.693 (inactive) | -0.744 (inactive) | 0.485 (inactive) | -0.668 (inactive) | -0.182 (inactive) | -1.53 (inactive) | -0.0437 | 3.33 | 8.07 (active) | 1 | -1.96 | 3.02 (inactive) | -0.323 (inactive) | -0.649 (inactive) |
| C=CCC(OC(C)=O)[C@@H]1[C@@H](N(Cc2cc3ccccc3o2)C(=O)c2cccc3ccccc23)c2cc(OCCCO)ccc2N1C(=O)Cc1ccc(OC)cc1 (stereo partly drawn) | -1.29 | -0.149 (inactive) | -1.17 (inactive) | 0.507 (inactive) | -0.334 (inactive) | 0.196 (inactive) | -0.386 (inactive) | -0.725 (inactive) | -1.17 | 0.211 | 0.1 (inactive) | -0.208 | -2.37 | -3.31 (inactive) | 0.821 (inactive) | 0.775 (inactive) |
| CCCC[C@@H]1C[C@H]1[C@@H](NC(=O)c1ccccc1)c1ccc(-c2ccccc2)cc1 | -2.26 | -0.552 (inactive) | -2.24 (inactive) | -0.297 (inactive) | 0.122 (inactive) | 0.219 (inactive) | -0.499 (inactive) | -0.293 (inactive) | -3.64 | 1.14 | 0.397 (inactive) | -0.0572 | -0.0371 | -3.63 (inactive) | -0.0528 (inactive) | 0.215 (inactive) |
| [N-]=[N+]=NCc1ccccc1C[C@@]1(C(=O)NCc2ccccc2)N=C(c2ccc(OCCCO)cc2)O[C@@H]1c1ccccc1CN=[N+]=[N-] | -0.594 | 0.548 (inactive) | -0.709 (inactive) | -0.067 (inactive) | 1.74 (inactive) | 1.28 (inactive) | 0.561 (inactive) | 0.678 (inactive) | -0.538 | -0.174 | 0.804 (inactive) | 0.735 | -2.59 | 3.34 (inactive) | -0.174 (inactive) | -0.332 (inactive) |
| CO[C@H]1O[C@H](CO)[C@@H](OC(=O)Nc2ccccc2-c2ccccc2)[C@H](OC(=O)Nc2ccccc2-c2ccccc2)[C@H]1OC(=O)Nc1ccccc1-c1ccccc1 | -1.04 | 1.95 (inactive) | -1.6 (inactive) | -0.236 (inactive) | 1.45 (inactive) | 4.43 (inactive) | 0.494 (inactive) | -0.0039 (inactive) | -1.6 | 1.26 | 0.0163 (inactive) | 0.861 | -1.06 | -2.05 (inactive) | -0.0075 (inactive) | 0.618 (inactive) |
| COCCCNC(=O)[C@@]1(C)c2ccccc2C(=O)N(Cc2ccccc2)[C@H]1c1ccc(CO)cc1 | -0.0127 | -0.552 (inactive) | 0.392 (inactive) | -0.121 (inactive) | 0.745 (inactive) | -0.755 (inactive) | -0.157 (inactive) | -0.275 (inactive) | -0.153 | -0.0304 | 0.132 (inactive) | 0.947 | -1.35 | -1.86 (inactive) | -0.258 (inactive) | -0.432 (inactive) |
| COc1ccccc1CN1C(=O)c2ccccc2[C@](Cc2ccccc2I)(C(=O)NCc2ccccc2)[C@@H]1c1ccc(CO)cc1 | -0.583 | 0.511 (inactive) | -1.05 (inactive) | -0.141 (inactive) | 0.0993 (inactive) | -0.283 (inactive) | -0.331 (inactive) | 0.363 (inactive) | -1.12 | -0.16 | -0.501 (inactive) | 0.801 | -0.818 | -2.8 (inactive) | 0.234 (inactive) | 0.365 (inactive) |
| COCCn1c(C(=O)N(C)C)cc2c1C[C@H]1CN(C(=O)c3ccccc3)[C@@](Cc3ccc(F)cc3)(C(=O)OC)[C@@H]21 | -0.473 | 0.717 (inactive) | -0.665 (inactive) | -0.0005 (inactive) | 0.535 (inactive) | 1.02 (inactive) | 0.0751 (inactive) | 0.223 (inactive) | -0.38 | 0.0447 | 0.112 (inactive) | 0.0743 | -0.292 | -4.93 (inactive) | 0.562 (inactive) | 0.478 (inactive) |
| CCCC[C@@H]1C[C@H]1[C@@H](NC(=O)c1ccco1)c1ccccc1 | 1.39 | -3.05 (inactive) | 0.757 (inactive) | -1.19 (inactive) | -0.195 (inactive) | 0.586 (inactive) | -0.9 (inactive) | -0.569 (inactive) | 0.0092 | 0.171 | -0.153 (inactive) | -0.041 | -1.46 | -2.46 (inactive) | 0.243 (inactive) | 0.428 (inactive) |
| C=C(COC)C(=O)CC[C@@H](OC(=O)c1ccccc1-c1ccccc1C(=O)O)c1ccc(CO)o1 | -0.731 | -17.9 (active) | -0.0674 (inactive) | -6.3 (inactive) | 0.85 (inactive) | -21.6 (active) | 0.163 (inactive) | -0.171 (inactive) | 0.62 | 0.294 | -0.5 (inactive) | 0.633 | 1.47 | -4.32 (inactive) | 1.37 (inactive) | 0.477 (inactive) |
| C=C(COC)C(=O)CC[C@H](OC(=O)c1cccnc1)c1ccccc1OCCO | -0.577 | -0.332 (inactive) | -3.06 (inactive) | -0.414 (inactive) | 1.45 (inactive) | -0.511 (inactive) | -0.438 (inactive) | -0.285 (inactive) | -2.92 | -0.0143 | -0.0123 (inactive) | 0.444 | -3.02 | -4.46 (inactive) | 0.735 (inactive) | 0.565 (inactive) |
| [N-]=[N+]=NCc1ccccc1C[C@]1(C(N)=O)N=C(c2ccc(OCCCO)cc2)O[C@H]1c1ccccc1N=[N+]=[N-] | 0.776 | 0.603 (inactive) | -1.2 (inactive) | 1.56 (inactive) | 1.54 (inactive) | 2.09 (inactive) | 0.616 (inactive) | 0.116 (inactive) | -1.24 | -0.0444 | 2.56 (inactive) | 0.664 | -2.06 | -4.7 (inactive) | -0.118 (inactive) | -0.0296 (inactive) |
